The results in this text go back to PubChem BioAssay (NCI).

Test systems include T-47D breast; BT-549 breast; MDA-MB-435 melanoma; SW-620 colon; MCF7 breast; HCT-116 colon; HCC-2998 colon; KM12 colon.
Test in all cases: NCI-60 one-dose screen, 48 h (100 = growth as untreated, 0 = no growth, -100 = all killed)
Holding throughout (settings): 10 µM unless noted

Compounds without any hit were thinned out: in the full panel of roughly 83,000, 20% have a hit.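 Values shown are percent growth following 48 h exposure of cells in 96-well plates to a single concentration of compound; below 10 was considered active.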 Unmarked numbers belong to inactive results. Active and inactive are the calls of the source.

On to `C[n+]1ccccc1/C=C/c1ccc2cccc(O)c2n1`, for which the growth in the assay on T-47D breast is 97.6%; in the assay with BT-549 breast, 97.6%; with MDA-MB-435 melanoma, 114%; in the assay with SW-620 colon it was 52.1%; with MCF7 breast it was 97.3%; in the assay on HCT-116 colon it was 97%. The growth in the assay with HCC-2998 colon is 95.2%; with KM12 colon, 41.1%.

With `CCOC(=O)n1cc(-c2nonc2-c2cn(C)c3ncccc23)c2ccccc21`, the growth in the assay with T-47D breast was 15.2%; in the assay on BT-549 breast it was 87.9%; in the assay with MDA-MB-435 melanoma it was 50.2%; with SW-620 colon it was 76.6%; in the assay with MCF7 breast, 35%; with HCT-116 colon, 80.4%. Further, the growth is 89.6% in the assay on HCC-2998 colon and 66.5% with KM12 colon.

As to `C=CC(=O)Nc1cccc(-c2nc(SC)nc(Nc3ccccc3OC)c2C#N)c1`, the growth with T-47D breast is 3.01% (active); in the assay with BT-549 breast, 57.1%; with MDA-MB-435 melanoma, 18.7%; with SW-620 colon it was 17.2%; in the assay on MCF7 breast, 2.55% (active); in the assay on HCT-116 colon, 2.91% (active). Moreover, the growth in the assay with HCC-2998 colon was 81.3%; in the assay on KM12 colon it was 82.8%.

In the case of `CC(=O)OC[C@H]1O[C@H](OC(C)=O)[C@H](NC(=O)/C=C/CCl)[C@@H](OC(C)=O)[C@@H]1OC(C)=O`, the growth in the assay with T-47D breast was 69.1%; with BT-549 breast, 85.9%; in the assay with MDA-MB-435 melanoma, 80.4%; with SW-620 colon, 26%; in the assay on MCF7 breast, 79.3%; in the assay on HCT-116 colon it was 60.4%. In the assay on KM12 colon, the growth is 80.5%.

As for `COc1ccc(CN2c3ccccc3Sc3ccccc32)cc1O`, the growth in the assay with T-47D breast was 27.5%; in the assay on BT-549 breast, 54.5%; in the assay with MDA-MB-435 melanoma it was 0.932% (active); with SW-620 colon it was 31%; in the assay with MCF7 breast, 26%; in the assay on HCT-116 colon, 12.9%. Further, in the assay with KM12 colon, the growth is 17.6%.

For the compound `COc1ccc2c(c1)O/C(=C\c1cccc(OCC(=O)Nc3nc4c(s3)CCCC4)c1)C2=O`, the growth in the assay with T-47D breast is 58.4%; in the assay on BT-549 breast it was 105%; in the assay with MDA-MB-435 melanoma, 83.1%; in the assay on SW-620 colon, 89.1%; in the assay on MCF7 breast, 86.1%; with HCT-116 colon it was 77.7%. The growth in the assay on KM12 colon is 82%.

In the case of `O=c1oc2c(C(F)(F)F)cccc2cc1-c1csc(Nc2ccc(OCCF)cc2)n1`, the growth in the assay with T-47D breast was 71.1%; with BT-549 breast, 31.5%; with MDA-MB-435 melanoma it was -22.9% (active); in the assay on SW-620 colon it was 26.1%; in the assay on MCF7 breast, 15.3%; in the assay with HCT-116 colon, -26.3% (active). In addition, the growth in the assay on KM12 colon is 2.28% (active).

For the compound `CCCc1cc(=O)n2c(C(=O)Nc3cccc(C(=O)OCC)c3)c(C(=O)Nc3ccc(F)cc3)sc2n1`, the growth is 53.9% [30 µM] in the assay with T-47D breast; 82.5% [30 µM] in the assay on BT-549 breast; 73.4% [30 µM] with MDA-MB-435 melanoma; 55.9% [30 µM] in the assay on SW-620 colon; 57.4% [30 µM] in the assay on MCF7 breast; 17.7% [30 µM] in the assay with HCT-116 colon. Moreover, the growth in the assay on KM12 colon is 82.9% [30 µM].

With `COc1cccc(-c2nc(SCC(=O)Nc3ccc(C(=O)/C=C/c4ccc(OC)c(OC)c4)cc3)[nH]c(=O)c2C#N)c1`, the growth was 78.1% with T-47D breast; 85.4% in the assay on BT-549 breast; 92.3% in the assay on MDA-MB-435 melanoma; 112% in the assay on SW-620 colon; 82.4% with MCF7 breast; 77.7% in the assay with HCT-116 colon. The growth with KM12 colon was 81.5%.

Regarding `COc1cc2c(cc1O)CC[C@@H]1[C@@H]2CC[C@]2(C)[C@@H](NCCN(C)C)CC[C@@H]12`, the growth in the assay on T-47D breast is -64.5% (active); with BT-549 breast, -84.3% (active); in the assay with MDA-MB-435 melanoma, -78.9% (active); in the assay with SW-620 colon, -80.4% (active); in the assay on MCF7 breast, -75.8% (active); with HCT-116 colon it was -90.6% (active). Also, the growth with KM12 colon was -82.4% (active).

For `Cc1nc(Nc2ccc(F)c(Cl)c2)sc1C(=O)O`, the growth in the assay with T-47D breast was 6.86% (active); in the assay on BT-549 breast it was -0.289% (active); in the assay with MDA-MB-435 melanoma it was 20.4%; with SW-620 colon, 24.8%; in the assay with MCF7 breast, 11.9%; in the assay on HCT-116 colon it was 8.02% (active). In the assay on KM12 colon, the growth was -3.33% (active).

For `CCOc1nc(-c2ccccc2)cc2c(O)c(C(=O)N/N=C/c3ccc(O)cc3O)[nH]c(=O)c12`, the growth with T-47D breast was 34.3%; in the assay on BT-549 breast it was 58.9%; in the assay with MDA-MB-435 melanoma it was 48.3%; with SW-620 colon, 44.6%; with MCF7 breast, 46.3%; in the assay on HCT-116 colon, 18.6%. Moreover, the growth with KM12 colon was 42.3%.

As for `Cc1cc(C)nc(SC2=C(Nc3cccc(Cl)c3C)C(=O)N(Cc3ccccc3)C2=O)n1`, the growth is 37.1% [30 µM] in the assay with T-47D breast; 48.1% [30 µM] in the assay with BT-549 breast; 42.1% [30 µM] in the assay with MDA-MB-435 melanoma; 65.4% [30 µM] in the assay on SW-620 colon; 30.7% [30 µM] with MCF7 breast; 44.1% [30 µM] in the assay on HCT-116 colon. The growth in the assay with KM12 colon is 53.2% [30 µM].

As to `CC/C=C\C/C=C\C[C@H]1C/C=C2/C(=O)C=C[C@@H]2C/C=C\CCC(=O)O1`, the growth is 23.4% in the assay on T-47D breast; -3.33% (active) with BT-549 breast; 0.314% (active) with MDA-MB-435 melanoma; 8.89% (active) in the assay on SW-620 colon; 26.1% in the assay with MCF7 breast; -48.7% (active) with HCT-116 colon. Further, the growth with KM12 colon was -27.8% (active).

In the case of `COc1cccc2c1C(=O)c1c(O)c3c(c(O)c1C2=O)C[C@](O)(C(=O)CO)C[C@H]3O[C@@H]1C[C@@H](NC(=O)CCCN(C)C2(c3ccc(F)cc3)CC3CCC2C3)[C@H](O)[C@@H](C)O1` (stereo not given in full), the growth was 81.2% with T-47D breast; 58.6% in the assay on BT-549 breast; -88.3% (active) with MDA-MB-435 melanoma; -78.5% (active) with SW-620 colon; -59% (active) in the assay on MCF7 breast; -90.1% (active) in the assay with HCT-116 colon. The growth in the assay on KM12 colon is -77.8% (active).

For the compound `C(=C\c1nccc2c1[nH]c1ccccc12)/c1ccccc1`, the growth in the assay on T-47D breast was 29.8%; in the assay on BT-549 breast, 10.9%; with MDA-MB-435 melanoma it was -38.9% (active); with SW-620 colon, 14.8%; with MCF7 breast, 8.84% (active); in the assay with HCT-116 colon, 21.5%. The growth in the assay on KM12 colon was 15.6%.
